Test results: PMC4336329 (PLoS ONE, 2015)
The campaign covered roughly 310,000 compounds. About 2,200 (0.71%) showed an effect of 50% or more. Effects have a minus sign here. The sample holds strong results, similar compounds and a random draw of the others, so the mix is not that of the screen.

target: human ether-à-go-go-related gene (hERG) potassium channel (human, UniProt Q12809); experiment: primary screen, population patch clamp on CHO cells stably expressing hERG; higher = less effect of the substance
Sequence (Q12809 whole entry, looked up): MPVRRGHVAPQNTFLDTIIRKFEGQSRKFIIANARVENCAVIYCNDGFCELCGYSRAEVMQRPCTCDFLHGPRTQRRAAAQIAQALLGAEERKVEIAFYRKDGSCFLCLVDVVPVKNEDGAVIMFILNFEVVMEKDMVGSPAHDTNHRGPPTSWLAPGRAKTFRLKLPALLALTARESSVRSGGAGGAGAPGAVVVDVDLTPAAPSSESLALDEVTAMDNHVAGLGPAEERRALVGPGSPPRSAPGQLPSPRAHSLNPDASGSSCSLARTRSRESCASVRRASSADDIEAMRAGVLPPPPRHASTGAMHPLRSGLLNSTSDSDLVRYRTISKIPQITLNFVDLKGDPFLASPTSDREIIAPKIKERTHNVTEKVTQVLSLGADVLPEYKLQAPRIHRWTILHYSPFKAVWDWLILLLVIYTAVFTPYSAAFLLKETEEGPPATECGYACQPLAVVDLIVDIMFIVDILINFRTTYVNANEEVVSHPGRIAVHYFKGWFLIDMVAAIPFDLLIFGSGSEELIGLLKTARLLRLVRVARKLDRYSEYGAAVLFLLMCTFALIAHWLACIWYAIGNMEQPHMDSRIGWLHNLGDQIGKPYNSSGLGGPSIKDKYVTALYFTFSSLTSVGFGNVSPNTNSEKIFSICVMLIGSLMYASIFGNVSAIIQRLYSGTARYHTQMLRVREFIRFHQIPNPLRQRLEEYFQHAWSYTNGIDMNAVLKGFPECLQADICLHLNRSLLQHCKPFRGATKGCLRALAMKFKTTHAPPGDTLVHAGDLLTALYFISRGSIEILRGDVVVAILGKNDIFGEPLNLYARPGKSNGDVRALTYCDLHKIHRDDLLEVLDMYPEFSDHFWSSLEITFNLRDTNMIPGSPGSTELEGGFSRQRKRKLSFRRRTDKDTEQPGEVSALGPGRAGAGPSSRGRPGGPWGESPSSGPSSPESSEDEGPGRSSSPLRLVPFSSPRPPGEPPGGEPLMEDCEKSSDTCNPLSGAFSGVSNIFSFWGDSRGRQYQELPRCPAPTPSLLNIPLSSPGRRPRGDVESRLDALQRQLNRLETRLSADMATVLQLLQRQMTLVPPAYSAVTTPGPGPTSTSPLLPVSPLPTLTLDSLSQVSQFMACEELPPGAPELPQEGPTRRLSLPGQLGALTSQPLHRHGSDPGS

SMILES | hERG current change (%, negative = inhibition) at 1uM [%]
COc1ccc(N2C(=O)CC(NC34CC5CC(CC(C5)C3)C4)C2=O)c(OC)c1 (centres unmarked) | 8.85
O=C(Cc1ccc(Cl)cc1)N1CCc2ccccc2C1 | 21.7
CC1CCN(CCc2nc3cc(NC(=O)COc4ccccc4)ccc3n2C)CC1 | -33.9
COC(=O)C(NC(=O)c1c(C)nn(C)c1Cl)c1ccccc1 (centres unmarked) | 14.2
CCOC(=O)C1(Cc2ccc(Cl)cc2)CCN(Cc2nccn2CC)CC1 | -57
CCOC(=O)C1(CCOc2ccccc2)CCN(Cc2cnc(C)s2)CC1 | -18.8
O=C(Nc1ccnn1C1CCN(C/C=C/c2ccccc2)CC1)c1ccccc1Cl | -92.1
CCOc1ccc(OCC(=O)Nc2ccc(OC)cc2[N+](=O)[O-])cc1 | 8.89
CC(=O)c1ccc(S(=O)(=O)N2CCCC(N(C)CCc3ccccc3)C2)cc1 (centres unmarked) | -78.7
COc1ccc(/C=N/NC(=O)c2ccncc2)cc1CN1CCN(c2ccc(F)cc2)CC1 | -54.2
Cc1cccc(CN2CCCC(C(=O)c3ccc(C(F)(F)F)cc3)C2)n1 (centres unmarked) | -40
OCCC1CN(C2CCN(c3ccccc3)CC2)CCN1Cc1ccc(F)c(F)c1 (centres unmarked) | -71.1
COc1ccc(CCNC(=O)c2cc3c(=O)n4ccccc4nc3n(CC3CCCO3)c2=N)cc1OC (centres unmarked) | -90.3
COc1ccc(Nc2nc(N)nc(CN3CCC(C)CC3)n2)cc1 | -50.7
Cc1ccc(C(=O)Nc2cccc(C(=O)N3CCOCC3)c2)cc1 | 3.75
Nc1cccc2c1C(=O)N(C(=O)c1cccc(S(=O)(=O)N3CCCC3)c1)C2=O | 12.5
O=C(CN1C(=O)CSC1=O)N1CCCC(Nc2ccc(F)cc2)C1 (centres unmarked) | 11.5
CCOC(=O)[C@@H]1[C@H]2COc3cc(OC)ccc3[C@@H]2N2C(=O)N(c3ccc(Br)cc3)C(=O)[C@@]12C | 5.83
O=C(COc1ccc2ccccc2c1)N1CCN(C2CCN(Cc3ccccc3)CC2)CC1 | -69.6
CC(C)CNC(=O)C1CCN(c2ccc(S(=O)(=O)N3CCOCC3)cc2[N+](=O)[O-])CC1 | -9.02
Cc1cccc(Cn2c(N3CCN(CCO)CC3)nc3c2c(=O)[nH]c(=O)n3C)c1 | 7.07

SMILES | hERG current change (%, negative = inhibition) at 1uM [%]
Br.COC(=O)CN1C2=NCCCN2c2ccccc21 | -3.47
O=C(O)C(=O)O.c1ccc(-c2ccccc2OCCCN2CCCCC2)cc1 | -69.1
COc1ccc(C2=NS(=O)(=O)N(C)C(C(=O)N3CCC(C(N)=O)CC3)=C2)cc1 | -8.49
CCOc1ccc(CSC(=N)N)cc1[N+](=O)[O-].Cl | -50.3
CCN(CC(=O)NCc1ccc(F)cc1)C(=O)CN1CCN(c2ccccc2OC)CC1 | -44.4
Cc1ccccc1N(C(=O)Cc1cccs1)C(C(=O)NC1CCCCC1)c1cn(C)nc1C (centres unmarked) | -0.242
COc1ccc(CNC(=O)CSc2nnc(-c3cccnc3)n2N)cc1 | 7.27
COc1ccc(CCNCC(O)COc2cccc(C(C)=O)c2)cc1OC.O=C(O)C(=O)O (centres unmarked) | 16
COCC(=O)N1CCN(c2ccc([N+](=O)[O-])cc2)CC1 | -31.5
COc1ccc(C[C@H]2CN3C(=NC[C@H]3Cc3ccccc3)N2CCNC(=O)c2ccc(C)c(Br)c2)cc1 | -24.7
CCOC(=O)CC1C(=O)NCCN1c1nc2c(C)cccn2c(=O)c1/C=C1\SC(=S)N(C(C)CC)C1=O (centres unmarked) | 9.18
Cc1cc(C)c2c(CN3CCN(C/C=C/c4ccccc4)CC3)cc(=O)oc2c1 | -41.5
Cc1ccc(-c2nn3nnnc3c3ccccc23)cc1C | -5.22
COC(=O)C1=C(N)Oc2cc(N(C)C)ccc2C1c1ccccc1OC (centres unmarked) | -84.1
CNNC(=S)NCCC1=CCCCC1 | 10.2
CC1(C)CC2(CC(c3ccccc3)Oc3cc(O)ccc32)NC(=S)N1 (centres unmarked) | 6.06
CC(=O)N1CCN(CC(=O)Nc2ccccc2Sc2ccccc2)CC1 | -29.8
CCN(CC)C(=O)CN(c1cccc(OC)c1)S(=O)(=O)c1ccc(C)cc1 | 13.2
CCCCOc1ccc(CSc2nnc(C)n2N)cc1[N+](=O)[O-] | -2.42
CCc1ccc(N2C(=O)NC(=O)C(CCc3ccncc3)(CCc3ccncc3)C2=O)cc1 | -41.1
CCN1CCN(c2ccc(S(=O)(=O)N3CCCCC3)cc2NC(=O)/C=C/c2ccc(OC(F)F)cc2)CC1 | -1.19

SMILES | hERG current change (%, negative = inhibition) at 1uM [%]
CCCc1[nH]n(-c2nc3ccccc3s2)c(=O)c1C=NCCCOC | -9.11
COC(=O)c1ccc(C(=O)NC2CC(C)(C)Cc3c2cnn3-c2ccc(F)cc2)nc1 (centres unmarked) | -0.769
OC(CN1CCN(c2ccc(F)cc2)CC1)c1ccc(Cl)cc1 (centres unmarked) | 2.87
CCOC(=O)Nc1nc(C)c(C(=O)N(C)C)s1 | -1.49
COCC(C)n1c(C)cc(C(=O)CN2c3cccc4cccc(c34)S2(=O)=O)c1C (centres unmarked) | 7.82
OCCC1CN(Cc2nc3ccccc3s2)CCN1CCc1ccccc1 (centres unmarked) | -58.3
C=CCc1ccc(OCC(O)CN2CCN(c3ccccc3)CC2)c(OC)c1.Cl (centres unmarked) | -33.7
CC[N+](CC)(CC)CC(=O)Nc1ccc(SC(F)F)cc1.[Cl-] | 27.1
CSc1nnc2c3cc(C)ccc3n(Cc3ccccc3)c2n1 | 10.3
CNc1nc(C)nc(-n2nc(C)cc2C)n1 | 9.5
CCN(CC)C(=O)CSc1nc2c(sc(=S)n2-c2ccccc2)c(=O)n1Cc1ccco1 | -86.3
N#Cc1ccccc1OCC(=O)OCC(=O)c1c[nH]c2ccccc12 | 7.92
c1ccc(-c2noc(-c3ccc4c(c3)OCO4)n2)nc1 | 14.3
N=c1nc(N)nc2n1NC(c1ccc(F)cc1)=CS2 | -3.69
Cc1ccc(-c2nc(CS(=O)CC(=O)NCCN3CCCCCC3)c(C)o2)cc1 (centres unmarked) | 15.5
COCCn1c(SCCN2CCCCC2)nc2ccccc2c1=O | -53.3
Cc1ccccc1Cn1c(=O)n(CCC(=O)NCc2ccc3c(c2)OCO3)c(=O)c2ccccc21 | 16.7
CCNC(=S)NC1CC2CCCC(C1)N2Cc1ccc(C)cc1 (centres unmarked) | -12.3
O=C(NC(=S)NCc1ccccc1)c1ccc2c(c1)OCO2 | 2.26
COc1ccc(CC(=O)OCC(=O)N2CCCc3ccccc32)cc1 | 7.67
O=C(CCC(=O)Nc1ccccc1)NNC(=O)CCc1ccccc1 | 13.6

SMILES | hERG current change (%, negative = inhibition) at 1uM [%]
O=C(Nc1ccc(NC(=O)c2cccc([N+](=O)[O-])c2)cc1)c1cccc([N+](=O)[O-])c1 | 9.44
CCN1/C(=C/c2ccc3ccc(C)cc3[n+]2CC)Sc2ccccc21.[I-] | -63.6
CCC(NC(=O)Cc1c(C)c2ccc(OC)c(C)c2oc1=O)C(=O)NC(Cc1ccc(Cl)cc1)C(=O)O (centres unmarked) | 0.501
COc1ccc(Cl)cc1C(=O)N1CCC2(CC1)CC(=O)c1ccccc1O2 | -71.7
CN1CCN(CC(=O)Nc2c(C(=O)C3CC3)oc3ccccc23)CC1 | -16.9
COc1ccc2[nH]cc(C(O)CN3CCC(C(N)=O)CC3)c2c1 (centres unmarked) | 11.1
COC(=O)C1=C(c2cc3ccccc3o2)C[C@@H]2CC[C@H]1N2C(=O)N1CCCC1 | 7.5
CCOC(=O)C1(CC2CC2)CCN(Cc2cn[nH]c2-c2cccc(F)c2)CC1 | -57.6
Cc1onc(NC(=O)NC(=O)c2c(F)cccc2Cl)c1Br | 10.4
CCOc1ccccc1-n1c(SCC(=O)NC(C)CC)nnc1-c1ccoc1C (centres unmarked) | -2.44
c1ccc2[nH]c(NCCCN3CCOCC3)nc2c1 | 14.6
COc1ccc(-c2oc3ncn(CCN4CCOCC4)c(=N)c3c2-c2ccc(OC)cc2)cc1 | -7.75
Cc1ccc(S(=O)(=O)Nc2cccc(C(=O)NCC3(N4CCCCC4)CCCCC3)c2)cc1F | -76.4
O=C(CN1CCN(Cc2ccccc2)CC1)Nc1ccc(Br)cc1 | -48.3
COc1cccc(N2CC(C(=O)OC(C)C(=O)c3ccccc3)CC2=O)c1 (centres unmarked) | 5.64
CC1CCN(S(=O)(=O)c2ccc3c(c2)n(C)c(=O)n3C)CC1 | 0.216
Cc1ccc2cc(CN(CCN(C)C)C(=O)Nc3ccc(Cl)cc3)c(=O)[nH]c2c1 | -20.7
COc1ccc(OCC(O)CN2CCN(CC(O)COc3ccc(OC)cc3)CC2)cc1 (centres unmarked) | 3.29
CCOC(=O)C1(CC2CCCCO2)CCN(Cc2nccn2-c2cccc(C)c2)CC1 (centres unmarked) | -1.48
O=C(NC1CCN(Cc2ccccc2)CC1)C1CCN(S(=O)(=O)c2ccccc2)CC1 | 1.18
